Data from PubChem BioAssay AID1745849 (National Center for Advancing Translational Sciences (NCATS), 2022).
Screen size: about 2,100 compounds; about 320 (15%) were called active. About 52% were inconclusive and are not listed. The list shows a part of the results. Values without a mark were called inactive. Calls follow the shape of the dose curve; as a rule, active = well fitted cell-killing curve with a large enough effect; inconclusive = small, poorly fitted or top-dose-only effect, or effect the other way; inactive = flat fitted curve, though single readings scatter.

assay: Viability Counterscreen for CMV-Luciferase Assay of Inhibitors of ATXN expression; conditions: HEK-293 CMV-luciferase cells viability, protease fluorescence, 24 h; activity change, negative = cytotoxicity: at the top concentration; also: nearly all actives have a fitted effect of over 55% in size
Outline: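 HEK-293 cells stably expressing CMV-luciferase, treated 24 hr at 37 °C with compounds (several concentrations). Viability by Gly-Phe-AFC fluorescence (25 uM final, 30 min); reporter by SteadyGlo luminescence after 5 min.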
% is scaled to controls: 0 for no effect and ±100 for the full control effect; potency is read from the fitted curve at half-maximal effect.

SMILES	Potency	activity change, negative = cytotoxicity
CCN(CC)C(=O)C1=C(C)N(CCC2=CCCCC2)C(=O)C(CC(=O)NC(c2ccccc2)c2ccccc2)C1 (stereo not drawn)	–	-26.1%
Cc1c(C(=O)NCc2ccc(C(F)(F)F)cc2)sc(=O)n1Cc1cccc(F)c1	–	12% [at 57.5 µM]
CCOC(=O)c1cnc(-n2nc(C)cc2C)nc1NC1CCCC1	–	-7.03%
O=c1ccc2ccccc2c2ccccc12	10 µM (active)	–
CCCCOc1ccccc1NC(=O)c1scc2c1OCCO2	–	-13.6%
CCCOc1ccccc1C1NC(=O)NC(C)=C1C(=O)OCc1ccccc1 (stereo not drawn)	–	-3.94%
O=C(Nc1cccnc1)C1Cc2c(-c3ccc4c(c3)OCO4)ccnc2O1 (stereo not drawn)	–	-12.2%
CCOc1ccc(/C=C/[N+](=O)[O-])c2ccccc12	20 µM (active)	–
O=C(N/N=C/c1cc([N+](=O)[O-])ccc1O)c1cccc2cc[nH]c12	7.94 µM (active)	–
COc1cc(OC)cc(-c2cc3nc(C)c(CCC(=O)NCc4ccccc4)c(C)n3n2)c1	–	0.755% [at 57.5 µM]
CCc1nc2c(OCc3ccc(Cl)cc3Cl)cccn2c1N(C=O)Cc1ccc(OC)cc1	–	-29.4%
COc1ccc(NS(=O)(=O)c2ccc(C(=O)Nc3c(C)n(C)n(-c4ccccc4)c3=O)cc2)cc1	–	6.71%
O=[N+]([O-])c1ccccc1S(=O)(=O)Nc1cccc2cccnc12	11.2 µM (active)	–
Cc1cc(N/N=C/c2ccc(O)cc2O)nc(-n2nc(C)cc2C)n1	10 µM (active)	–
CN1CCN(CC#CCn2c3ccccc3c3ccccc32)CC1	–	-3.45% [at 57.5 µM]
COc1cc(C)c(C(=O)CC(=O)c2c(C)cc(OC)cc2C)c(C)c1	–	5.25%
CCOC(=O)N1CCN(S(=O)(=O)c2ccc(C(=O)NNc3nc4c(C)cc(C)cc4s3)cc2)CC1	1.58 µM (active)	–
CCCCC(=O)OCC(=O)C1(O)Cc2c(O)c3c(c(O)c2C(OC2CC(NC(=O)C(F)(F)F)C(O)C(C)O2)C1)C(=O)c1c(OC)cccc1C3=O (stereo not drawn)	8.91 µM (active)	–
CCc1sc(C(=O)Nc2nc(-c3ccccn3)cs2)cc1C	11.2 µM (active)	–
CCCc1cc(=O)[nH]c(-n2[nH]c3c(c2=O)CCCC3)n1	22.4 µM (active)	–
CC(=O)Nc1ccc(Nc2c3ccccc3nc3ccccc23)cc1	8.91 µM (active)	–
OCCN1CCN(Cc2cc(Cl)c3cccnc3c2O)CC1	–	-25.4% [at 57.5 µM]
Cn1c(/C=C/c2ccc(Cl)cc2)c([N+](=O)[O-])c(=O)n(C)c1=O	12.6 µM (active)	–
Cc1ccc(-c2cc(-c3ccccc3)nc(NN)n2)cc1	–	-26.4% [at 57.5 µM]
CCN(c1ccccc1)S(=O)(=O)c1ccc(C(=O)N(CCCN(C)C)c2nc3c(C)cccc3s2)cc1	28.2 µM (active)	–

SMILES	Potency	activity change, negative = cytotoxicity
CC(=O)c1ccc(N2CCN(CC(O)COC(c3ccccc3)c3ccccc3)CC2)cc1 (stereo not drawn)	–	-1.22%
COc1ccc(CNC(=O)CSc2nc(-c3ccccc3)cc(-c3cccs3)c2C#N)cc1	–	-20.3%
Cc1cc(C)cc(OCC(=O)NNC(=S)NC(=O)C2CC2)c1	–	-23.3%
O=C(Nc1nonc1-c1ccc(Cl)cc1)c1ccccc1	–	-28.7% [at 57.5 µM]
CCc1nc2c(OCCOc3ccc(F)cc3)cccn2c1N(C)C(=O)c1ccco1	–	14.6% [at 57.5 µM]
Cn1cccc1/C=N/N1CCN(Cc2ccccc2Cl)CC1	–	-9.25% [at 57.5 µM]
Cc1ccc(CN(C)C(=O)CN2C(=O)NC(c3ccccc3)(c3ccccc3)C2=O)c(C)c1	–	-27.6%
CC(=O)c1cccc(NC(=O)c2cccc3c(-c4cccc(C(N)=O)c4)coc23)c1	11.2 µM (active)	–
CCOC(=O)c1ccc(NC(=O)c2nc[nH]c2C(=O)N[C@H](C)c2ccccc2)cc1	–	10.5%
O=C(Nc1ccc(NC(=O)c2ccc(Cl)cc2Cl)cc1)c1cccs1	–	-25.7% [at 57.5 µM]
CC(SC(C)C(=O)NN=Cc1cccc(Cl)c1)C(=O)NN=Cc1cccc(Cl)c1 (stereo not drawn)	–	-17.2%
CCN(CC)S(=O)(=O)c1ccc(C)c(NC(=S)N2CCN(c3ccccn3)CC2)c1	–	-19.9% [at 57.5 µM]
COC(=O)[C@H]1C[C@H](OC(=O)NC2CC2)[C@@]2(O)CN(S(=O)(=O)c3ccc(C)cc3)CC2[C@H]1C(=O)OC (stereo partly drawn)	–	1.18%
COc1ccccc1NS(=O)(=O)c1cccc(C(=O)N/N=C/c2ccc([N+](=O)[O-])o2)c1	10 µM (active)	–
Cc1ccc(C(=O)N2CCN(c3ccc(NC(=S)NC(=O)c4cccs4)cc3)CC2)cc1	–	12.1%
CC(=O)NC(c1ccco1)c1ccc2cccnc2c1O (stereo not drawn)	–	-22.3%
Cn1c(/C=C/c2cccc([N+](=O)[O-])c2)c([N+](=O)[O-])c(=O)n(C)c1=O	14.1 µM (active)	–
COc1ccc(-c2nc(CN3CCN(c4ncnc5ccccc45)CC3)c(C)o2)c(OC)c1	–	-25.7%
CCOC(=O)Cn1cc(C(=O)c2ccco2)c2ccccc21	–	0.882%
COc1cc(/C=C/c2ccc3cccc(O)c3n2)cc(OC)c1OC	–	-28.4% [at 57.5 µM]
Cc1cc(C(=O)CN2C(=O)c3ccccc3S2(=O)=O)c(C)n1CC1CCCO1 (stereo not drawn)	–	7.21% [at 57.5 µM]
COc1ccc(-n2nc(C(=O)NCC(=O)Nc3cccc(Cl)c3)c3ccccc3c2=O)cc1OC	–	-8.61% [at 57.5 µM]
O=[N+]([O-])c1ccc(O)c(/C=N\N=C2c3ccccc3-c3ccccc32)c1	10 µM (active)	–
CCN(CC)CCNC1=NCCn2c1cc1cc(OC)ccc12	–	-15.7%
CN(C)CCC(c1ccc(Br)cc1)c1ccccn1 (stereo not drawn)	–	-13.2% [at 57.5 µM]

SMILES	Potency	activity change, negative = cytotoxicity
Cc1c(N/N=C(\C#N)C(=O)c2ccccc2)c(=O)n(-c2ccccc2)n1C	11.2 µM (active)	–
Cc1c(N=C2C=CC(=O)c3ccccc32)c(=O)n(-c2ccccc2)n1C	28.2 µM (active)	–
COc1cccc2c1C(=N)c1c(O)c3c(c(O)c1C2=O)CC(O)(C(C)=O)CC3OC1CC(N)C(O)C(C)O1 (stereo not drawn)	1.26 µM (active)	–
CCCc1nc(NC2CCCCC2)c(C#N)c2c1COC(C)(C)C2	–	16.2%
Cc1cc(C)c2nc(N(CCCN(C)C)C(=O)c3ccc4c(c3)OCCO4)sc2c1	31.6 µM (active)	–
O=C(NCC1CCCO1)c1cccc(Oc2ccc([N+](=O)[O-])cc2Cl)c1 (stereo not drawn)	–	12.9%
Cc1nn(-c2ccccc2)c(N2CCCC2)c1/C=N/NC(=O)c1cc2ccccc2cc1O	–	-4.71%
Cc1cccc(N2CCN(S(=O)(=O)c3ccc4c(c3)C(C)(C)C(=O)N4C)CC2)c1C	–	6.54% [at 57.5 µM]
CC(=O)N1c2ccc(S(=O)(=O)N3CCC(C(=O)N4CCN(c5ccc(Cl)cc5)CC4)CC3)cc2CC1C (stereo not drawn)	–	-27.4% [at 57.5 µM]
Cc1cccc(/C=N/NC(=O)c2c(-c3ccccc3)noc2C)c1O	–	-27.5%
O=C(N/N=C/c1cc(Br)ccc1OC(=O)c1ccc(Br)cc1)c1ccncc1	–	10.1% [at 57.5 µM]
COc1ccc(-c2csc(N(CCCN3CCOCC3)C(=O)c3ccco3)n2)cc1	–	-15.1%
COc1ccc(C(=O)Cn2c(C(=O)/C=C/c3ccccc3)nc3ccccc32)cc1	3.16 µM (active)	–
O=c1c2c(nc3c(-c4ccc(Cl)cc4)c[nH]n13)CCC2	–	-20.6%
COc1ccc(Cl)cc1S(=O)(=O)N1CCN(C(=O)c2n[nH]c(=O)c3ccccc23)CC1	–	-12.8%
CCN(CC)CCn1nc2c3c(cccc3c1=O)-c1ccccc1-2	11.2 µM (active)	–
CCOC(=O)N1CCN(c2ccnc3cc(Cl)ccc23)CC1	–	13.1%
CC(C)(C)c1ccc(OCCn2nc(C(=O)O)c3ccccc3c2=O)cc1	–	-4.92% [at 57.5 µM]
O=C(c1ccc(Cn2c(=S)[nH]c3ccccc3c2=O)cc1)N1CCN(c2ccccn2)CC1	–	-9.68%
O=C(Nc1cnn(C23CC4CC(CC(C4)C2)C3)c1)c1cnn2c(C(F)(F)F)cc(-c3ccco3)nc12	12.6 µM (active)	–
CCc1nc2c(OCCOc3ccc(F)cc3)cccn2c1N(C=O)Cc1ccc(OC)cc1	–	-21.2% [at 57.5 µM]
O=C(CN1c2cccc3cccc(c23)S1(=O)=O)NCc1ccc(Cl)cc1	–	1.66%
O=C(O)CSc1cc(NS(=O)(=O)c2cccc([N+](=O)[O-])c2)c2ccccc2c1O	–	-27.2%
CCCC(=O)OC/C(O)=C(\C#N)c1nc2ccccc2[nH]1	–	-7.86%
O=C(N/N=C/c1ccccc1O)/C(=C/c1ccccc1)CCO	–	-7.96%

SMILES	Potency	activity change, negative = cytotoxicity
O=C(NN=C(c1ccccc1)c1ccccn1)c1ccccc1	3.16 µM (active)	–
CC(C)C(=O)Nc1ccc(C(=O)N/N=C/c2cc(Br)cc(Br)c2O)cc1	–	17.3% [at 57.5 µM]
CC(=O)N1CCN(c2ccc(Oc3ccc([N+](=O)[O-])c(C(F)(F)F)c3)cc2)CC1	–	-28.6% [at 57.5 µM]
O=C(Nc1nc(NC(=O)c2ccco2)n(-c2ccccc2)n1)c1ccccc1	12.6 µM (active)	–
N#Cc1cc2cc3c(cc2nc1SCC(=O)N1CCOCC1)OCCO3	–	0.63%
Cc1ccnc(NC(c2ccccc2)c2ccc3cccnc3c2O)c1 (stereo not drawn)	–	-17.1% [at 57.5 µM]
CC(C)(CC(=O)N1CCN(c2ccc(Cl)cc2)CC1)CC1=NS(=O)(=O)c2ccccc2N1	–	-18.6%
Cc1cc(N/N=C\c2ccc(Br)cc2)nc(-n2nc(C)cc2C)n1	–	-7.45% [at 57.5 µM]
O=C(Nc1cccc(S(=O)(=O)N2CCOCC2)c1)c1ccc2c(=O)n3c(nc2c1)CCCCC3	–	-20.1%
O=C(N/N=C/c1cc([N+](=O)[O-])ccc1O)c1c[nH]c2ccccc12	28.2 µM (active)	–
COc1ccc(-c2sc3ccc(OC)cc3c2-c2ccc(O)cc2)cc1	–	-12.9%
O=[N+]([O-])c1cc(Cl)c(O)c2ncccc12	11.2 µM (active)	–
O=C(c1ccc(S(=O)(=O)c2cccc(Cl)c2)c([N+](=O)[O-])c1)N1CCN(Cc2ccccc2)CC1	15.8 µM (active)	–
CCCc1nc2c(c(=O)c3ccccc3n2C)c(=O)n1C1CCCCCC1	20 µM (active)	–
COc1ccc2c(c1)CC(N1CCN(C)CC1)c1cc(OC)ccc1S2 (stereo not drawn)	28.2 µM (active)	–
O=c1cc(-c2c(F)c(F)c(F)c(F)c2F)oc2ccccc12	–	-23.6%
CCn1c(C)cc(C(=O)CN2C(=O)c3ccccc3S2(=O)=O)c1C	–	-1.67%
CCN(CC)CCNC(=O)c1ccc(NC(=O)c2ccccc2-c2ccc(C(F)(F)F)cc2)cc1	–	-22.9% [at 57.5 µM]
Cc1ccsc1/C=C/C1=Cc2c(sc(NC(=O)CSc3n[nH]c(N)n3)c2C#N)C(C)(C)C1	–	2.76% [at 57.5 µM]
COc1ccc(NS(=O)(=O)c2ccc(NC(=O)c3ccc(CN4CCOCC4)cc3)cc2)cc1	–	-22.5% [at 57.5 µM]
CCn1c2ccccc2c2cc(NC(=O)COC(=O)C3CCC(=O)N3)ccc21 (stereo not drawn)	–	-17.1% [at 57.5 µM]
CCCC(=O)Nc1ccc2nc(SCC(=O)N3CCCC3)sc2c1	–	10.3% [at 57.5 µM]
C/C(=N\N=C(N)N)c1ccc(Cl)cc1Cl	–	-11.9% [at 57.5 µM]
